SMILES strings stand for the structures. For some of these results: Potency and affinity values are given separately.

Experimental findings from ChEMBL document CHEMBL3988442, “University of Dundee, Small-Polar-MMV Screening Library” (2021) are described below.

Common to all, as to design: scale not given: direction of the effect not stated beside the values
Experiment [1] concerns the target Protein translocase subunit SecA (Escherichia coli (strain K12)) (UniProt P10408). Put plainly: Assay to Identify E. coli SecA ATPase Inhibitors. The class given is functional. The settings on record: 30 µM.
Experiment [2] concerns the target T1, Ubiquitin-activating enzyme e1, putative (Leishmania donovani (strain BPK282A1)) (UniProt E9BSI1).
T1 sequence (whole entry): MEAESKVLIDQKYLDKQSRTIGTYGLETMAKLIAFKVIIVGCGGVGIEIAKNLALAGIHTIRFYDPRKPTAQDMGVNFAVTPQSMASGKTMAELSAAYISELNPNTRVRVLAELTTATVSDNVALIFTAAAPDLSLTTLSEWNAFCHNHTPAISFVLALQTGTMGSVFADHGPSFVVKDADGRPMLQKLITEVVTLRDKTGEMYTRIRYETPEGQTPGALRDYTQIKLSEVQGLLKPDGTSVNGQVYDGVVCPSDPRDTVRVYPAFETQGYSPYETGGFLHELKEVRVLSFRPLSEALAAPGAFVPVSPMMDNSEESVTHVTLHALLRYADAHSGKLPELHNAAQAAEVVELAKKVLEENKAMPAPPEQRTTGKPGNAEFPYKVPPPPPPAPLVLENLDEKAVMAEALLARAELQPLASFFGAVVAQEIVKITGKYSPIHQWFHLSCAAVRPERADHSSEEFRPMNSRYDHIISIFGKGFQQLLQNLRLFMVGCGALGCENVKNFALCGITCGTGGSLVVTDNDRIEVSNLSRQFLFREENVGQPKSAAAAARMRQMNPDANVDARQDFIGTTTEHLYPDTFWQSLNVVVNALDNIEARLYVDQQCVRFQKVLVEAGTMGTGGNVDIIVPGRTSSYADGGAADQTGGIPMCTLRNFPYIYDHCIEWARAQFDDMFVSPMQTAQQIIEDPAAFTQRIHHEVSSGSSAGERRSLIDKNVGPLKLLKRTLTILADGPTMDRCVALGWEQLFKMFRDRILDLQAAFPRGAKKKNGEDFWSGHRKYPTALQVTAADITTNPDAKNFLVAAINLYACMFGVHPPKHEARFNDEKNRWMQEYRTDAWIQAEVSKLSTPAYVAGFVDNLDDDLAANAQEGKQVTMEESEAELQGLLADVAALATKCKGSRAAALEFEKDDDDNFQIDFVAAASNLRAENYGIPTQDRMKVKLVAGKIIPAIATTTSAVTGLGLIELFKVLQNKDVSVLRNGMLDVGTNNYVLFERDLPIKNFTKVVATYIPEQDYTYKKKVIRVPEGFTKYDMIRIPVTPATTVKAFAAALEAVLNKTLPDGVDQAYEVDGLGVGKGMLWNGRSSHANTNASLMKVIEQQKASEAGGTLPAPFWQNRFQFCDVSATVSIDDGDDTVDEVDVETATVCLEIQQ
Put plainly: Leishmania donovani Ubiquitin Activating Enzyme (LdE1). Format: functional. The settings on record: 30 µM.

The target of experiment [3] is AMP-activated protein kinase, AMPK (Homo sapiens) (UniProt P54646+O43741+P54619+Q9UGJ0+Q9Y478+Q13131+Q9UGI9). Put plainly: AMP-dependent Kinase enzyme assay. An in vitro enzyme assay that detects ADP turnover that is directly proportional to AMPK activity. This uses naive AMPK that is activated during the assay with MK-8722. The class given is functional. The settings on record: 30 µM.

The target of experiment [4] is Sialic acid-binding Ig-like lectin 9 (Homo sapiens) (UniProt Q9Y336). Put plainly: Hs-Siglec9 ALPHAscreen SOP 20170721. The settings on record: 10 µM. A general note: Alpha assays give light when donor and acceptor beads are brought close together.
In the next experiment the test system is Trypanosoma cruzi. Put plainly: Trypanosoma cruzi phosphomannomutase and mannose-1-phosphate guanylyltransferase assay. The class given is functional. The settings on record: 10 µM.
Experiment [5] has as its target T2, Arginase-2, mitochondrial (Homo sapiens) (UniProt P78540).
T2 sequence (whole entry): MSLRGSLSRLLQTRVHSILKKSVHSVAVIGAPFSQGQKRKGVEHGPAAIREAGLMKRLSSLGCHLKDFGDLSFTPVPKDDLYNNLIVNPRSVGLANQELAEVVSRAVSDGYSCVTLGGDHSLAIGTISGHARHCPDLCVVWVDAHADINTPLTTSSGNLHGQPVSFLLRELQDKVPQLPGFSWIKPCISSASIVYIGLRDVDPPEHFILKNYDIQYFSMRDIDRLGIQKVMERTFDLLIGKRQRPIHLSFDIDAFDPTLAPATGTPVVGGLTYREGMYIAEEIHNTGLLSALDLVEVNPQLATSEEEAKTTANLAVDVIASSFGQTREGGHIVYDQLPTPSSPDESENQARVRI
Put plainly: in vitro enzyme assay to detect the production of urea directly proportional to the activity of Arginase II. Also: in the data most compounds retested in dose-response had high values. The class given is functional. The settings on record: 33.3 µM.

The target of experiment [6] is T3, Proteasome subunit beta (Trypanosoma cruzi) (UniProt O96673).
T3 sequence (whole entry): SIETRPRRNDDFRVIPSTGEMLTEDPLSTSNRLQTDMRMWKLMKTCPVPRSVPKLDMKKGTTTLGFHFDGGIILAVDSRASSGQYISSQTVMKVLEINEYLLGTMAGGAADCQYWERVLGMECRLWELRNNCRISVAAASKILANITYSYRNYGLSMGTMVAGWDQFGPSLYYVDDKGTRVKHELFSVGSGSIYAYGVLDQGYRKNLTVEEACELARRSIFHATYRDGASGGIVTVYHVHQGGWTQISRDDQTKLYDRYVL
Put plainly: Trypanosoma cruzi proteasome chymotrypsin-like activity (TcProtChymo) assay. Also: in the data most compounds retested in dose-response had high values. Format: functional. The settings on record: 9.37 µM.

The species named for the next experiment is Homo sapiens. Put plainly: To identify inhibition of the IFN signalling (Jak-Stat) pathway via expression of an eGFP reporter gene under the control of an IFN-stimulated response element (ISRE) containing MxA promoter. Format: functional. The settings on record: 30 µM. Background: A reporter such as luciferase makes a cellular process visible.
The target of experiment [7] is T4, Tyrosyl-tRNA synthetase, putative (Trypanosoma cruzi (strain CL Brener)) (UniProt Q4DSP6).
T4 sequence (whole entry): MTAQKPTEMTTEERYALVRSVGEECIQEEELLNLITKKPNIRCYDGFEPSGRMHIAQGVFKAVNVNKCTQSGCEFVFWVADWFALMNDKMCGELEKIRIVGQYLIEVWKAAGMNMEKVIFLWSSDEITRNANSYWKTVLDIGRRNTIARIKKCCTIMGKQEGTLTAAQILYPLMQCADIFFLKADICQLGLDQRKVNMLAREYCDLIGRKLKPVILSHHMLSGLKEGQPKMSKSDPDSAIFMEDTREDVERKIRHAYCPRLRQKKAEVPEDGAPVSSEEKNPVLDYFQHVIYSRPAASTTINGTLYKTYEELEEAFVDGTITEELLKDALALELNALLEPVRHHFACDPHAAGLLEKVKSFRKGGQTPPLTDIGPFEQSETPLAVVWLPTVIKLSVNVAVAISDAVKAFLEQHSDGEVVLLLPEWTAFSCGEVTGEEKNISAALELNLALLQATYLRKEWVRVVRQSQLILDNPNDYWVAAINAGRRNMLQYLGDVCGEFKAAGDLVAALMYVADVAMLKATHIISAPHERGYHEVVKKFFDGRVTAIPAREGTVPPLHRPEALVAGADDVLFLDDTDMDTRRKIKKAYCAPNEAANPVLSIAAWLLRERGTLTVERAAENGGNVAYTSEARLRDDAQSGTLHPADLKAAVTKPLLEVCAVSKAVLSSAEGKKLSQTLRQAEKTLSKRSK
Put plainly: Trypanosoma cruzi tyrosyl tRNA synthetase (TcYRS) _High Tyrosine SOP. Also: in the data most compounds retested in dose-response had high values. The class given is functional. The settings on record: 30 µM.

The target of experiment [8] is T4, Tyrosyl-tRNA synthetase, putative (Trypanosoma cruzi (strain CL Brener)). Put plainly: Trypanosoma cruzi tyrosyl tRNA synthetase (TcYRS) SOP. Format: functional. The settings on record: 30 µM.
Experiment [9] addresses Chromo domain-containing protein 1 (Saccharomyces cerevisiae (strain ATCC 204508 / S288c) (Baker's yeast)) (UniProt P32657). Put plainly: ScCHD-1 Enzyme Inhibition Assay. Also: in the data most compounds retested in dose-response had high values. The class given is functional. The settings on record: 30 µM.

Chain of Sialic acid-binding Ig-like lectin 9 (Homo sapiens) (Q9Y336 whole entry): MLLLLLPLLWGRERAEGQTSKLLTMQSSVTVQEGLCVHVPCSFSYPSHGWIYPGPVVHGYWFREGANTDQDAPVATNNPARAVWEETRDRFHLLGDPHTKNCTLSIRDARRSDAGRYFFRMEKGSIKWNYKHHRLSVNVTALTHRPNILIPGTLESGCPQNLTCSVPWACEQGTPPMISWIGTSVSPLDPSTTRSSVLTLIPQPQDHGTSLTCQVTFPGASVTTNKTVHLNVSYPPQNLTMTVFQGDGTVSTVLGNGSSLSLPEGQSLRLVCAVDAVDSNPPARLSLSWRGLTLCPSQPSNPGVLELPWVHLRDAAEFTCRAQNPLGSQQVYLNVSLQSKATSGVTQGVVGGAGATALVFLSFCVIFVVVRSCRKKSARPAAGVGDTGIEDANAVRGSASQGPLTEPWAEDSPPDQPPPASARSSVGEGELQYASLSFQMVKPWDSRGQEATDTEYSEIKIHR
Chain of Protein translocase subunit SecA (Escherichia coli (strain K12)) (P10408 whole entry): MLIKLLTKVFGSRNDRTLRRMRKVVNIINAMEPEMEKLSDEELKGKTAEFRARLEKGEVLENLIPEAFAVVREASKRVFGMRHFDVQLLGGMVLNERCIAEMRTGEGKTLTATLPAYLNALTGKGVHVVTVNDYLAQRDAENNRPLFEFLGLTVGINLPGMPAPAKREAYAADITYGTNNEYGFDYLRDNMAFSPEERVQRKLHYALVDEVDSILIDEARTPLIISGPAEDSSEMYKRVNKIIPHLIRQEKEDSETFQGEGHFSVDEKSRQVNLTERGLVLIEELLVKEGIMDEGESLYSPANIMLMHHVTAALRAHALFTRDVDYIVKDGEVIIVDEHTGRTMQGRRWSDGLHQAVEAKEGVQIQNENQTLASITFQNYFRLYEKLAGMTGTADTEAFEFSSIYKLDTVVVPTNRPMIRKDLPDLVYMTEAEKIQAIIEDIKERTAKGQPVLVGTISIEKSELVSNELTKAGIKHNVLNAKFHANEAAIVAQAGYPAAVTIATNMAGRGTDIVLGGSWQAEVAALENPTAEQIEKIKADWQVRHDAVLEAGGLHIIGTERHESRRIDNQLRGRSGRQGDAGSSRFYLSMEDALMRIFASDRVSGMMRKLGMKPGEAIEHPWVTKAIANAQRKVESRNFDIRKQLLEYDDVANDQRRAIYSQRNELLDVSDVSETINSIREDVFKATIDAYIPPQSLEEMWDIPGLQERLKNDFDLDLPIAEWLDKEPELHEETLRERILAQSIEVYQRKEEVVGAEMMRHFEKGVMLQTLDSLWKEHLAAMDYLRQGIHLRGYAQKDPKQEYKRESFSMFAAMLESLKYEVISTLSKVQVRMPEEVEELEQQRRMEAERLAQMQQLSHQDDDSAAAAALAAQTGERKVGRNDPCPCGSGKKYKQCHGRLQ
Chain of Chromo domain-containing protein 1 (Saccharomyces cerevisiae (strain ATCC 204508 / S288c) (Baker's yeast)) (P32657 whole entry, the tested form may be a part): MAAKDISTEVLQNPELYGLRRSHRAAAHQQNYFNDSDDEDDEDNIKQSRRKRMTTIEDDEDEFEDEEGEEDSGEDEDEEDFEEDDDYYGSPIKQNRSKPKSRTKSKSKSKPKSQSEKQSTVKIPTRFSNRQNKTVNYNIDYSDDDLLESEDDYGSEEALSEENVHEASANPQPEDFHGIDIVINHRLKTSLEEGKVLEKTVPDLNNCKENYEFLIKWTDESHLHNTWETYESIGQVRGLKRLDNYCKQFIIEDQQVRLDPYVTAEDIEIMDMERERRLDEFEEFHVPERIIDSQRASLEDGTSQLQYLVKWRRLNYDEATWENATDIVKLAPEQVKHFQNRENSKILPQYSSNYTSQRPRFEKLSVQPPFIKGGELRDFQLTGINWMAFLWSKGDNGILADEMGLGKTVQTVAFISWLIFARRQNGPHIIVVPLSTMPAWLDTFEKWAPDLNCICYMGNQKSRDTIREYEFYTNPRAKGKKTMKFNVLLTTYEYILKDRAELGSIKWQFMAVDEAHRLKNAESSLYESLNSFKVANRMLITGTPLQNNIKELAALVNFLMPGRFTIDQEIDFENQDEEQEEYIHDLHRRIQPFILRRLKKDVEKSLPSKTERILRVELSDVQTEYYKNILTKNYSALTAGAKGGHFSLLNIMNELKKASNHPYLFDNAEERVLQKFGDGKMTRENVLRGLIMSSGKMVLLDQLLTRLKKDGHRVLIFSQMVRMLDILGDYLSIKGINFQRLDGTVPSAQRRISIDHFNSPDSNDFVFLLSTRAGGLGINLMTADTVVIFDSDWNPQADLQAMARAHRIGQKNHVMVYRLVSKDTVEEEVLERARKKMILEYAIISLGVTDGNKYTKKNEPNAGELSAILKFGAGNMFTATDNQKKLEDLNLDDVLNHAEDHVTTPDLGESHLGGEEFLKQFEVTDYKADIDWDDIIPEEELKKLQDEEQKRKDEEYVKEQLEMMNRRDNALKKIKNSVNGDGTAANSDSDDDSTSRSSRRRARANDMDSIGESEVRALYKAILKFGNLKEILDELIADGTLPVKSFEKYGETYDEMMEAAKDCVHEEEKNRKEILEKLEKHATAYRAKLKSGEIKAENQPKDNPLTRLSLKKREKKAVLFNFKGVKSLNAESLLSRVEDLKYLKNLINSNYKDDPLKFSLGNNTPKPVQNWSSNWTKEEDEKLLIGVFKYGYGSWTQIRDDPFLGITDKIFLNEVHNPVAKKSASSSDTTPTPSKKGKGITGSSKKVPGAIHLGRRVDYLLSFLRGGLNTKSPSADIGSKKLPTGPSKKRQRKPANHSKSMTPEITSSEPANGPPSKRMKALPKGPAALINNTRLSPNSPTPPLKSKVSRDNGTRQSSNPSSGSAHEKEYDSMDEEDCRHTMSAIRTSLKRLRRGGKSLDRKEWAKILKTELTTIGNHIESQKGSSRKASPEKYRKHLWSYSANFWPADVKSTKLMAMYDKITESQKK

Take `c1ccc(CN2CCCC2Cn2cncn2)nc1` (stereo unspecified): the Percent Effect in experiment [1] is -2.52%; in experiment [2] it was -2.53%; in experiment [3], 3.76%; in experiment [4] it was 6.27%; in the experiment with Trypanosoma cruzi, 3.87%; in experiment [5] it was -0.76%. The Percent Effect is 5.32% in [6]; -14.3% in the experiment filed under Homo sapiens; 9.36% in experiment [7]; 3.8% in experiment [8]; -4.39% in experiment [9].

Turning to `Cc1ncsc1C(=O)NC1CCN(CC(=O)N(C)C(C)(C)C#N)CC1`, the Percent Effect was -9.21% in [1]; 7.89% in experiment [2]; -2.06% in experiment [3]; 0.841% in experiment [4]; -1.77% in the experiment on Trypanosoma cruzi; 1.08% in [5]. The Percent Effect in [6] is -2.45%; in the experiment filed under Homo sapiens it was 23.3%; in experiment [7], 1.48%; in experiment [8], -1.24%; in [9], 2.71%.

Regarding `Cc1ccn(-c2ccc(C(=O)N3CCCC(C(N)=O)C3)cc2)n1` (stereo unspecified), the Percent Effect is -6.07% in experiment [1]; 10.1% in [2]; -10.5% in [3]; 3.7% in [4]; -5% in the experiment with Trypanosoma cruzi; -1.9% in [5]. Also, the Percent Effect is 5.16% in experiment [6]; 28.1% in the experiment listed under Homo sapiens; 0.493% in experiment [7]; 8.86% in experiment [8]; -4.17% in experiment [9].

For `c1ccc(OCCCNCCn2cccn2)cc1`, the Percent Effect in experiment [1] is -4.38%; in [2], 1.27%; in [3] it was -0.45%; in experiment [4] it was 4.63%; in the experiment with Trypanosoma cruzi it was 4%; in experiment [5], -2.8%. The Percent Effect is 3.94% in experiment [6]; -1.21% in the experiment filed under Homo sapiens; 5.21% in experiment [7]; 10.1% in experiment [8]; -18.9% in [9].

Regarding `CCC1(CC)Cc2ccccc2-c2nc(CN(C)C)nc(O)c21`, the Percent Effect in experiment [1] was -3.62%; in experiment [2], 10.5%; in experiment [3], 5%; in experiment [4], 4.55%; with Trypanosoma cruzi it was 0.292%; in [5], -5.92%. For the same compound, the Percent Effect is 12.8% in experiment [6]; 14.4% in the experiment listed under Homo sapiens; 5.32% in experiment [7]; 10.4% in experiment [8]; -3.79% in experiment [9].

With `O=C(C1CCOCC1)N1CCO[C@H]2[C@@H](OCc3ccncc3)CC[C@@H]21`, the Percent Effect was -7.25% in [1]; 16.2% in [2]; -5.41% in experiment [3]; 21.1% in experiment [4]; 4.1% with Trypanosoma cruzi; 1.67% in experiment [5]. Also, the Percent Effect in experiment [6] is 6.17%; in the experiment filed under Homo sapiens it was 32.4%; in experiment [7], 2.97%; in experiment [8] it was 13.4%; in experiment [9] it was -6.34%.

Turning to `Cc1ccc(OCC(=O)NCC(C)C)nc1`, the Percent Effect in experiment [1] was -6.24%; in experiment [2], 13.7%; in [3], -6.5%; in experiment [4] it was 6.61%; in the experiment with Trypanosoma cruzi, 6.94%; in experiment [5] it was 1.2%. Further, the Percent Effect is 4.37% in experiment [6]; 1.54% in the experiment listed under Homo sapiens; 8.33% in experiment [7]; 11.1% in [8]; -8.95% in experiment [9].

On to `CNC(=O)CS(=O)(=O)C1CCN(S(=O)(=O)c2ccccc2Br)CC1`, for which the Percent Effect is 1.17% in [1]; 0% in [2]; 4.03% in experiment [3]; 13.4% in [4]; 4.5% in the experiment with Trypanosoma cruzi; 5.46% in experiment [5]. In addition, the Percent Effect in experiment [6] was 2.31%; in the experiment filed under Homo sapiens, 26.1%; in experiment [7] it was 1.07%; in experiment [8], 2.5%; in experiment [9], -0.751%.

For `Cn1ccnc1CN1CCC2(COCCN(Cc3ccsc3)C2)C1` (stereo unspecified), the Percent Effect in experiment [1] was -3.36%; in experiment [2] it was 13%; in [3] it was -5.28%; in experiment [4] it was 12.1%; in the experiment with Trypanosoma cruzi it was 6%; in [5], -11%. The Percent Effect was 12.2% in experiment [6]; -9.92% in the experiment listed under Homo sapiens; 9.68% in experiment [7]; 21% in experiment [8]; -6.67% in [9].

Consider `O=S(=O)(Cc1ccccc1)NCc1ccco1`, for which the Percent Effect is -2.2% in experiment [1]; -1.39% in experiment [2]; 13.3% in [3]; 0.175% in experiment [4]; 0.68% in the experiment on Trypanosoma cruzi; 0% in experiment [5]. Besides, the Percent Effect was -1.4% in [6]; 6.12% in the experiment listed under Homo sapiens; 3.16% in experiment [7]; 2.56% in experiment [8]; 0.387% in [9].

In the case of `CCc1noc(C(C)N2CCN(Cc3ncc(C(C)(C)C)o3)CC2)n1` (stereo unspecified), the Percent Effect in [1] was 1.4%; in experiment [2] it was 28.9%; in [3], -4.2%; in experiment [4] it was -2.15%; in the experiment on Trypanosoma cruzi, -3.38%; in experiment [5], 0.383%. In addition, the Percent Effect in experiment [6] is 15%; in the experiment listed under Homo sapiens it was 26%; in experiment [7] it was 3.43%; in experiment [8] it was 9.76%; in [9], -10.7%.
